Screens as filed in PubChem.
TRPV1 potentiator: human TRPV1 potentiation; Q8NER1; TRPV1-expressing cells, Fluo-8 calcium influx, capsaicin EC20 potentiation; potentiation, % at 8.33 µM; hit rate 0.02% among 320,000; in the data active = potentiation above about 80%; inconclusive = between about 30% and that limit; note: 0% is about no effect
Target sequence (Q8NER1 whole entry, looked up): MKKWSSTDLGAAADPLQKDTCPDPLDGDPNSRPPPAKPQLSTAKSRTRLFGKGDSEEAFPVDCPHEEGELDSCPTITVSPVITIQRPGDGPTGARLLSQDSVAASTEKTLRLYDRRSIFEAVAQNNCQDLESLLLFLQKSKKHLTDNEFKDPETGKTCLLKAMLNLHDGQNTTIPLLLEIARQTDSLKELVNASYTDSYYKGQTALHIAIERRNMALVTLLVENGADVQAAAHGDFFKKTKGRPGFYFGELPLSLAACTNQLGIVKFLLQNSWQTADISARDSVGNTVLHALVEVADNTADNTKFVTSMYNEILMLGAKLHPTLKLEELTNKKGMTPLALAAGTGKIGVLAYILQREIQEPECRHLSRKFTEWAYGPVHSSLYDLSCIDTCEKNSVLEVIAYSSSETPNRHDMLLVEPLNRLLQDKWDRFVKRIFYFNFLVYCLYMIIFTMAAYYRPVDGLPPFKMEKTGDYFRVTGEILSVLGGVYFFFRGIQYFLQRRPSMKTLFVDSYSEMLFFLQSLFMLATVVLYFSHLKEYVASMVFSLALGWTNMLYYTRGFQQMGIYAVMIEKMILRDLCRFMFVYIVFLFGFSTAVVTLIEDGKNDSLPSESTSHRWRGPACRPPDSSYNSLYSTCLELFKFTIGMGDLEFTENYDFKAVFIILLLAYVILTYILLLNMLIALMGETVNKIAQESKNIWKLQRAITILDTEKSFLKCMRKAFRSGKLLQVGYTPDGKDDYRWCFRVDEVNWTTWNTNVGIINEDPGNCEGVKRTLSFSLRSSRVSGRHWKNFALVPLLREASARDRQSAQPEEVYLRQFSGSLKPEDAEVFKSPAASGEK
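Cells expressing TRPV1 were dye-loaded with Fluo-8 and read kinetically: 10 s baseline, 3 min after compound (agonist portion), then 2 min after EC20 capsaicin (allosteric enhancer portion). Calcium-bound dye fluorescence at 480/520 nm.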
KCNH2 3.1 inh: blocks the human KCNH2 3.1 channel isoform; U2OS KCNH2 3.1, thallium flux FluxOr; stronger effect = lower value; activity change, % (tested at about 1.8 µM); hit rate 0.95% among 340,000; AID 720553;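 active = maximum activity change below -70%; inconclusive = maximum activity change from -70% to -50%; inactive = maximum activity change above -50%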;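 note: thallium influx rate constant from kinetic fluorescence after stimulation buffer; % is set by controls: 0 for no effect and ±100 for the full control effect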
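Measured as rate of thallium-driven FluxOr signal in transduced U2OS cells carrying the 3.1 channel, read kinetically for 2 min upon stimulation; values are rate constants scaled to DMSO control wells.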
TRPV1 agonist: activates the human vanilloid receptor TRPV1; AID 540275; hit rate 0.19% among 320,000; TRPV1-expressing cells, Fluo-8 calcium influx, agonist mode; activation, % at 8.33 µM; in the data active = activation above about 80%; inconclusive = between about 30% and that limit; note: 0% is about no effect
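Cells expressing TRPV1 were dye-loaded with Fluo-8 and read kinetically: 10 s baseline, 3 min after compound (agonist portion), then 2 min after EC20 capsaicin (allosteric enhancer portion). Calcium-bound dye fluorescence at 480/520 nm.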
hERG WT inh: inhibitors of human wildtype KCNH2 potassium channel; hit rate 0.37% among 340,000; Q12809; AID 720551; activity change, % at 1.84 µM; U2OS, BacMam KCNH2, thallium flux FluxOr; stronger effect = lower value;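 active = maximum activity change below -70%; inconclusive = maximum activity change between -70% and -50%; inactive = maximum activity change above -50%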; note: % is set by controls: 0 for no effect and ±100 for the full control effect
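U2OS cells were transduced with wild-type KCNH2 virus (2.03 x 10^8 / mL) for 4 h at room temperature, then cultured overnight at 37 C. Thallium flux was read with FluxOr dye. Rate constants were normalized to DMSO controls.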
Active calls of the source: *; ? = inconclusive; . = no result shown. Shown are actives, neighbours in structure and some others; about 1.2% of the full set was active somewhere.

SMILES	TRPV1 potentiator	KCNH2 3.1 inh	TRPV1 agonist	hERG WT inh
OCC1CCCN(C2CCN(Cc3nc(Cc4cccc(C(F)(F)F)c4)no3)CC2)C1 (stereo unspecified)	-16.2	?	1.1	23.6
Cc1ccc(S(=O)(=O)N(C)Cc2ccc(C(=O)N/N=C/c3ccc(OC(F)F)cc3OC(F)F)cc2)cc1	10.3	-75.5*	-3.7	-24.9
OCCC1CN(Cc2ccc(F)cc2)CCN1CCc1ccccc1 (stereo unspecified)	?	-79.3*	-0.4	50.2
CCN(CC)S(=O)(=O)c1ccc(N2CC(C(=O)NC3(C)CCS(=O)(=O)C3)CC2=O)cc1 (stereo unspecified)	-6.1	-1.1	-3.9	6.8
Cc1nnc(SCC(=O)NNC(=O)c2ccc(Br)cc2)n1C	-0.6	-8.2	-2.1	-12.3
O=C1C=CC(=Nc2ccc(F)cc2)O1	.	-5.9	.	-4.2
CCN(c1ccc(OC)cc1)c1ncnc2nc[nH]c12	?	-11.7	-5.4	-7.9
CCOc1nc(Nc2ccc(OC)c(Cl)c2)nc(N2CCN(c3ccc(OC)cc3)CC2)n1	-2.3	-109.0*	2.3	3.1
Cc1cc(Cn2nc(C(=O)NCc3cccc(C(F)(F)F)c3)cc2-c2ccccc2)on1	-16.3	-82.9*	1.8	-29.2
CC1Cc2ccccc2N1C(=O)COC(=O)Cc1ccc(F)cc1 (stereo unspecified)	-4.7	-10.6	11.5	-4.0
C[C@@H]1CCCCO[C@H](CN(C)C(=O)C2CCCCC2)[C@@H](C)CN([C@H](C)CO)C(=O)c2cc(N(C)C)ccc2O1	.	-9.7	.	-17.2
O=C(NC1CCN(Cc2ccc(Cl)cc2Cl)CC1)c1ccccc1	7.0	-83.6*	-1.9	-2.0
O=C(CN1CCN(C/C=C/c2ccccc2)CC1)NCc1ccccc1	1.4	-91.1*	3.6	.
C=CCn1c(SCC(=O)Nc2ccc3c(c2)CCC3)nnc1-c1cccs1	20.4	-76.5*	-4.9	-93.8*
CC(C)(C)c1ccc(NC(=O)Nc2ccc(OCC(=O)N3CCOCC3)cc2)cc1	1.3	-10.0	-1.8	13.6
Cn1c(CCN2CCCCC2)nc2cc(NS(=O)(=O)c3ccc(F)cc3)ccc21	-5.7	-89.4*	2.2	-45.3
CCc1ccc(NC(=O)[C@H](NC(=O)[C@@H]2Cc3ccccc3CN2)c2ccccc2)cc1	?	14.4	2.2	-88.2*
CC(NC(=O)COc1ccccc1)C(=O)NCc1ccccc1Cl (stereo unspecified)	.	4.1	.	-8.4
NC(=O)C1CCN(C(=O)c2ccc(NS(=O)(=O)/C=C/c3ccccc3)cc2)CC1	.	7.0	.	14.0
O=C(CCCOc1ccc(Cl)cc1Cl)Nc1ccncc1	-0.8	10.1	80.3*	8.1
O=C(NCc1ccncc1)C1CCCN(S(=O)(=O)c2cc(Cl)ccc2Cl)C1 (stereo unspecified)	-18.1	-7.5	87.2*	1.1
C[C@@H]1CN([C@@H](C)CO)C(=O)c2cc(NC(=O)C3CC3)ccc2O[C@@H]1CN(C)C(=O)NC1CCCCC1	.	-100.1*	.	-2.7
O=S(=O)(Nc1cccc2ccccc12)c1cccc2ccccc12	8.5	.	4.0	.
Cc1cccc(C)c1OCC(O)CN1CCc2ccccc2C1 (stereo unspecified)	.	-0.7	.	12.0
COc1ccc(CCNCC(=O)Nc2ccc(C)c(Br)c2)cc1OC	-8.1	-72.2*	28.9	12.8
SMILES	TRPV1 potentiator	KCNH2 3.1 inh	TRPV1 agonist	hERG WT inh
CSc1ccc(CN2CCC(n3nccc3NC(=O)c3ccccc3C)CC2)cc1	25.5	-122.7*	-3.0	-126.1*
CCCCN(C)C(=O)c1nc2ccccn2c1CN1CCN(C/C=C/c2ccccc2)CC1	10.1	-101.9*	0.0	-32.1
Brc1ccc(CN2CCSCC2)cc1	5.1	-173.6*	-2.9	-14.7
COc1ccccc1NC(=S)NCCc1c[nH]c2ccccc12	-16.1	-7.9	26.2	6.2
COc1ccc(CN2CCN(Cc3cc(=O)oc4cc(C)ccc34)CC2)c(OC)c1OC	2.5	-100.0*	3.6	?
Cc1ccc(S(=O)(=O)NCCC(=O)N2CCC(Cc3ccccc3)CC2)cc1	-15.2	-24.9	26.4	-5.4
CCCOc1ccc(/C=C/C(=O)N2CCOCC2)cc1	-8.1	-14.2	89.4*	6.8
C=CCSc1nnc2c(n1)OC(C)=Nc1ccc(Br)cc1-2	3.2	0.3	-4.3	-13.4
Clc1ccc2nc(C3CCN(Cc4nnnn4C4CCCCC4)CC3)[nH]c2c1	-7.4	-28.1	-1.1	-4.8
COc1ccc(C(=O)NCCc2cc3ccc(C)c(C)c3[nH]c2=O)cc1OC	-9.3	-110.5*	0.1	-10.6
Cc1ccc(-n2cc(CN3CCC(O)(c4ccccn4)CC3)c(-c3ccc(F)cc3)n2)cc1	-13.4	-73.3*	-2.9	?
O=C(CC1Sc2ccccc2NC1=O)NNc1ccc(F)cc1 (stereo unspecified)	.	-10.6	.	-2.0
CN1CCC(Oc2ccccc2Sc2ccccc2)CC1	0.4	4.9	4.3	-70.9*
N#Cc1ccccc1S(=O)(=O)N1CCN(C(=O)C2CC(=O)N(c3ccc4c(c3)OCCO4)C2)CC1 (stereo unspecified)	.	-74.6*	.	-9.5
CC(=O)NN=C1CCC(c2ccccc2)CC1 (stereo unspecified)	-0.9	1.4	5.0	-88.2*
O=C(NCc1ccccc1)c1ncn[nH]1	20.9	-1.0	-4.9	-29.9
Cc1nc(CNS(=O)(=O)c2cc(F)ccc2F)cs1	23.8	-180.8*	-3.3	-8.2
COc1ccc(NC(=O)c2cc(-c3ccccc3Cl)no2)cc1	-11.1	-14.6	?	-2.7
O=C(CSc1nnc(-c2cccs2)n1-c1ccccc1)NCc1ccc2c(c1)OCO2	-2.5	-16.3	14.5	-0.8
CC(=O)n1c2c(c3ccccc31)OC(N)=C(C#N)C2c1cccc(Cl)c1Cl (stereo unspecified)	6.6	1.2	3.3	.
CN1CCN(/N=C/c2ccc(N(c3ccccc3)c3ccccc3)cc2)CC1	-10.6	-72.4*	1.3	19.6
O=C(NC(=S)Nc1cccc([N+](=O)[O-])c1)c1ccccc1	-15.7	18.1	12.2	1.9
Cc1ccc2c(C)c(C(=O)NCC(C)(C)N3CCOCC3)oc2c1C	-13.3	0.5	?	0.7
Cn1c(CCN2CCCCC2)nc2cc([N+](=O)[O-])ccc21	4.0	-37.7	-8.2	38.1
COc1ccc2c(CCNC(=O)/C=C/c3ccc(OC)c(OC)c3)c[nH]c2c1	5.8	5.4	1.4	-6.0
SMILES	TRPV1 potentiator	KCNH2 3.1 inh	TRPV1 agonist	hERG WT inh
CCn1c(COc2ccccc2)nnc1SCC(=O)NC1CCCCC1	19.2	-5.0	-7.6	-176.0*
COc1ccc(C(=O)NC2CC2)cc1OC1CCN(Cc2ccc(F)cc2Cl)CC1	.	-93.5*	.	-75.0*
Clc1ccc(CN2C3=NCCN3c3ccccc32)cc1Cl	-15.9	-75.2*	-3.9	36.0
C[C@H](CO)N1C[C@H](C)[C@@H](CN(C)S(=O)(=O)c2ccccc2)Oc2ccc(NC(=O)Cn3cnnn3)cc2C1=O	.	-92.4*	.	-5.4
O=S(=O)(c1ccc(Cl)nc1)N1CCCc2ccccc21	14.7	4.0	-6.1	2.6
N#CCCn1cc(C(N)=O)c(-c2ccc3ccccc3c2)n1	0.2	-1.7	-0.8	-9.6
